Compounds with a hit are over-represented: about 6.9% of the library has one in this group of screens.
GRIN3A LBD mod – modulates the human NR3A ligand-binding domain | AID 1259313 | NR3A LBD differential scanning fluorimetry, Tm shift; 0% = protein alone, 100% = glycine-bound protein | Tm shift relative to glycine control, % at 25 µM | hit rate 2.5% among 340,000;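 active means melting temperature shift of at least 10% of the positive control shift, at one fixed dose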
CSC inhib – blocks cancer stem cells | cancer stem cell-like cells viability, luminescence | inhibition, % at 7.5 µM | hit rate 1.1% among 300,000 | AID 2717; in the data active means inhibition above about 75%; tested in HMLE shEcad cells
Beta apoptosis – beta cell apoptosis inhibition | hit rate 0.8% among 300,000 | INS-1E cytokine-induced death, ATP luminescence, 48 h; percent of positive-control rescue, neutral wells zero | protection from apoptosis, % (no concentration beside the values) | AID 435005;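 active means Every replicate reaches about 75%, or at least half do and their mean reaches it too, limit read from the data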;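 further: 0% = cytokine-treated negative control wells and 100% = positive control rescue; higher means more ATP so stronger rescue from cytokine killing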
SKKanGAS inh – SKKanGAS growth inhibition; S. pyogenes SKKanGAS, kanamycin growth, BacTiter-Glo, 6 h; inhibition, % at 7.5 µM; hit rate 1.3% among 300,000; AID 1662;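 active means mean replicate score, as percent of positive control median, at least 50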;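 further: strain carries kanamycin resistance gene driven by streptokinase promoter and grows in 40 µg/ml kanamycin; loss of luminescence reflects streptokinase promoter inhibition or plain growth inhibition; 0% = median of DMSO wells and 100% = positive control at its reference dose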
MPTP block – inhibitors of mitochondrial permeability transition pore. inhibition, % at 10 µM. hit rate 1.4% among 360,000. isolated mouse mitochondria, Ca2+ swelling absorbance, 30 min;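 active means inhibition of 50% or more, scaled per plate between neutral and stimulator controls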;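 further: 0% = DMSO wells given calcium and 100% = 1 mM EGTA wells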
Mdm2-MdmX inh – inhibitors of human Mdm2/MdmX interaction; hit rate 3% among 330,000; SaOS-2 split-luciferase Mdm2/MdmX complementation, luminescence; AID 485346; inhibition, % at 8 µM;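 active means inhibition of at least 50% at 8 µM in the primary screen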
Target sequence (O15151 whole entry, looked up): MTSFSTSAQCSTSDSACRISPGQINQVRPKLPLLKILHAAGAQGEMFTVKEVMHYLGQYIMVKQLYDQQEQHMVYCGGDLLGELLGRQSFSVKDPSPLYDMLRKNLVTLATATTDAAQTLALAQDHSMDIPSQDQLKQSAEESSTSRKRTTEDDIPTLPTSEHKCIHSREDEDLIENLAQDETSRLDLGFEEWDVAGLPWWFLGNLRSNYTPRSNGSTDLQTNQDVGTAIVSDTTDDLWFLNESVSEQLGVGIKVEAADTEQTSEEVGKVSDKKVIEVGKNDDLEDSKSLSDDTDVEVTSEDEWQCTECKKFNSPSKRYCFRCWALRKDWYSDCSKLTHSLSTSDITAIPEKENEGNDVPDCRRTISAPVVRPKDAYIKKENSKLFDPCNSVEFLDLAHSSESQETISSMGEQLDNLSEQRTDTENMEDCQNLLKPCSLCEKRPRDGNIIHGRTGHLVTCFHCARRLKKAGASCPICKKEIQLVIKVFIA
Target sequence (Q00987 whole entry, looked up): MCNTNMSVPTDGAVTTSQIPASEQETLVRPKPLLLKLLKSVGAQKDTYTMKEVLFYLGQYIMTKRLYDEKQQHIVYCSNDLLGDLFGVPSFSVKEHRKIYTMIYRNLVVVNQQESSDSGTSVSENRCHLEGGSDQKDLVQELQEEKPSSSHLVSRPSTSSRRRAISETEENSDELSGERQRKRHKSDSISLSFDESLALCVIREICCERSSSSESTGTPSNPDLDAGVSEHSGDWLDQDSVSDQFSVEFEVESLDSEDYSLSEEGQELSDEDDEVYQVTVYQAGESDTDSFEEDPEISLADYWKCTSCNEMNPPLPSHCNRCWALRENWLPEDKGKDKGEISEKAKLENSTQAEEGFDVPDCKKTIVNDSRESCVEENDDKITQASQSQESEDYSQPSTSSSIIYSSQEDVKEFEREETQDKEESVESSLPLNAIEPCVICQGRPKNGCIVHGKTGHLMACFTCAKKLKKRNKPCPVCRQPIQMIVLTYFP
* marks the source's active call; other numbers are inactive results.

O=C1C=C(c2ccc(F)cc2OCc2ccccc2)C[C@@H](c2ccc(F)cc2)C1 was read as GRIN3A LBD mod 3, CSC inhib 93*, Beta apoptosis 65, MPTP block 1 and Mdm2-MdmX inh 13.
CCOc1ccc(NC(=O)c2ccccc2NC(=O)CNC2CCCC(C)C2C)cc1 (stereo not drawn) was read as GRIN3A LBD mod 13*, CSC inhib -7, Beta apoptosis 9, MPTP block 2 and Mdm2-MdmX inh 3.
Cc1ccc(NC(=O)CN2C(=O)COc3ccc(S(=O)(=O)N4CCCC4)cc32)c(C)c1 was read as GRIN3A LBD mod 0, CSC inhib -27, Beta apoptosis -1, SKKanGAS inh -2, MPTP block 0 and Mdm2-MdmX inh 37.
O=C(Cc1ccccc1)Nc1ccc(NC(=O)c2ccc(Br)cc2)cc1 was read as GRIN3A LBD mod 2, CSC inhib -10, Beta apoptosis -4, SKKanGAS inh -8, MPTP block 0 and Mdm2-MdmX inh 9.
`CC(=O)Oc1cc2c3c(c1)/C(=C1/SC(=S)NC1=O)C(=O)N3C(C)(C)C=C2C` gave GRIN3A LBD mod -1, CSC inhib 16, Beta apoptosis 12, SKKanGAS inh 82*, MPTP block 42 and Mdm2-MdmX inh 10.
For CC1(C)S[C@@H]2[C@H](NC(=O)COc3ccccc3)C(=O)N2C1C(=O)OCc1cc2ccccc2n1S(=O)(=O)c1ccccc1 (stereo partly drawn) the results were CSC inhib -13, Beta apoptosis -2 and SKKanGAS inh 78*.
`COc1ccc(CN2C(=O)c3ccccc3C2=O)cc1C(=O)Nc1ccccc1N1CCOCC1` gave GRIN3A LBD mod 1, CSC inhib 1, Beta apoptosis -1, SKKanGAS inh 16, MPTP block -2 and Mdm2-MdmX inh 21.
Screening OC(COc1cccc2ccccc12)CN1CCN(c2cccc(Cl)c2)CC1 (stereo not drawn) returned GRIN3A LBD mod -7, CSC inhib 36, Beta apoptosis -3, SKKanGAS inh 52*, MPTP block 1 and Mdm2-MdmX inh -7.
`O=C1Nc2cc3c(cc2C1=O)sc1ccccc13` gave GRIN3A LBD mod -2, CSC inhib -1, Beta apoptosis -7, SKKanGAS inh -10, MPTP block 19 and Mdm2-MdmX inh 0.
Screening N#CCC(=O)Nc1ccc(C(=O)NNC(=O)CCN2CCN(c3ccccc3)CC2)cc1 returned GRIN3A LBD mod 0, CSC inhib -4, Beta apoptosis -2, MPTP block -2 and Mdm2-MdmX inh -10.
For COCCn1c(SCC(=O)Nc2cc(C)on2)nc2c([nH]c3ccccc32)c1=O the results were MPTP block 0.
`O=C(O)c1ccc(NS(=O)(=O)c2ccc(C(=O)Nc3ccccc3)cc2)cc1` gave GRIN3A LBD mod 17*, CSC inhib -3, Beta apoptosis -3, SKKanGAS inh 2, MPTP block 0 and Mdm2-MdmX inh 17.
`CC(C(=O)NC1CCCCCC1)c1ccc([N+](=O)[O-])cc1` (stereo not drawn) gave GRIN3A LBD mod 1, CSC inhib -14, Beta apoptosis -3, SKKanGAS inh -5, MPTP block 1 and Mdm2-MdmX inh 11.
`CSc1nc2ccc(NC(=O)c3nn(C(C)C)c(=O)c4ccccc34)cc2s1` gave GRIN3A LBD mod -6, CSC inhib 4, Beta apoptosis 7, SKKanGAS inh 20, MPTP block 5 and Mdm2-MdmX inh 5.
Cc1cccc(/C(N)=N/OC(=O)COc2ccc(Cl)cc2)c1 was read as GRIN3A LBD mod 1, CSC inhib -2, Beta apoptosis -4, MPTP block -1 and Mdm2-MdmX inh -13.
Screening CCc1ccccc1Nc1nn2c(=O)c3ccc(C(=O)NCc4ccccn4)cc3nc2s1 returned GRIN3A LBD mod 2, CSC inhib 83*, Beta apoptosis 9, SKKanGAS inh 30, MPTP block -1 and Mdm2-MdmX inh 30.
O=C(Nc1ncc(Cc2ccccc2)s1)c1cccs1 was read as GRIN3A LBD mod -18, CSC inhib 50, Beta apoptosis -4, SKKanGAS inh 66*, MPTP block -3 and Mdm2-MdmX inh -104.
`CCOC(=O)C1CCN(C(=O)C2COc3ccccc3O2)CC1` (stereo not drawn) gave GRIN3A LBD mod -1, CSC inhib -10, Beta apoptosis 0, SKKanGAS inh -2, MPTP block 0 and Mdm2-MdmX inh 18.
For Brc1ccccc1CN1CCN(Cc2c[nH]c3ccccc23)CC1 the results were GRIN3A LBD mod 1, CSC inhib 4, Beta apoptosis 130*, SKKanGAS inh -2 and Mdm2-MdmX inh 48.
For COc1ccc(OC)c(S(=O)(=O)Nc2ccc(O)c3ccccc23)c1 the results were GRIN3A LBD mod -1, CSC inhib 20, Beta apoptosis 103*, SKKanGAS inh 37, MPTP block -1 and Mdm2-MdmX inh 20.
Screening O=C(N/N=C/c1cn(-c2ccccc2)nc1-c1ccc(F)cc1)c1ccc(Br)o1 returned GRIN3A LBD mod 2, CSC inhib 31, Beta apoptosis 110*, SKKanGAS inh 26, MPTP block -1 and Mdm2-MdmX inh 34.
`C=C(C)C(=O)N1CC2(CC(c3cccc(NC(=O)CC(c4ccccc4)c4ccccc4)c3)=NO2)C[C@H]1C(N)=O` (stereo partly drawn) gave GRIN3A LBD mod -6, CSC inhib 14, Beta apoptosis 2, SKKanGAS inh 2, MPTP block 0 and Mdm2-MdmX inh 13.
For O=[N+]([O-])c1ccc(Nc2ccc(Cl)cc2)nc1 the results were GRIN3A LBD mod 11*, CSC inhib -5, SKKanGAS inh -12, MPTP block 0 and Mdm2-MdmX inh -12.
Screening O=C(COC(=O)CCCOc1ccc(Cl)cc1Cl)NCc1ccc(F)cc1 returned GRIN3A LBD mod -10, CSC inhib -8, Beta apoptosis -6, SKKanGAS inh -6, MPTP block 3 and Mdm2-MdmX inh -15.
Screening CCOC(=O)OC(C)OC(=O)[C@@H]1N2C(=O)[C@@H](NC(=O)[C@H](N)c3ccccc3)[C@H]2SC1(C)C (stereo partly drawn) returned GRIN3A LBD mod -1, CSC inhib -13, Beta apoptosis -4, MPTP block -2 and Mdm2-MdmX inh 19.
For COc1ccc(OC)c(S(=O)(=O)N2CCCC(C(=O)NCc3cccnc3)C2)c1 (stereo not drawn) the results were GRIN3A LBD mod 0, CSC inhib -6, Beta apoptosis -7, SKKanGAS inh 2, MPTP block 0 and Mdm2-MdmX inh -5.
Cc1ccc(NC(=O)C2CC(=O)N(c3ccccc3Cl)C2)cc1S(=O)(=O)N1CCOCC1 (stereo not drawn) was read as GRIN3A LBD mod 1 and MPTP block 1.
Screening CCOc1ccc(/C=N/NC(=O)c2[nH]c3ccc(C)cc3c2C)cc1 returned GRIN3A LBD mod 26*, CSC inhib 24, Beta apoptosis -3, SKKanGAS inh 21, MPTP block 3 and Mdm2-MdmX inh -1.
